# Screening results as filed in PubChem BioAssay.
# pPAFAH inh = pPAFAH enzyme inhibitors, primary screen, biochemical, fluorescence polarization, human | Platelet-activating factor acetylhydrolase (Homo sapiens), Q13093 | recombinant pPAFAH, FP-rhodamine probe fluorescence polarization | inhibition, % at 3.39 µM | hit rate 1.5% among 330,000 | AID 463082, 2010;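 active = inhibition above the mean inhibition across the screen plus 3 SD, cut at about 25% in these data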;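 note: inhibitors block binding of the rhodamine activity-based probe so polarization drops; 0% = enzyme with DMSO and 100% = wells lacking pPAFAH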
# PAFAH1B3 FP inh = PAFAH1B3 enzyme inhibitors, primary screen, biochemical, fluorescence polarization, human; Platelet-activating factor acetylhydrolase IB subunit alpha1 (Homo sapiens), Q15102; recombinant PAFAH1B3, FP-rhodamine probe; inhibition, % at 3.39 µM; hit rate 0.28% among 340,000; AID 492972, 2010;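 active = inhibition above the screen-wide average of all tested compounds plus 3 SD, cut at about 25% in these data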;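 note: 0% = enzyme with DMSO only and 100% = wells lacking PAFAH1B3 protein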
# Target sequence (Q15102 whole entry, looked up): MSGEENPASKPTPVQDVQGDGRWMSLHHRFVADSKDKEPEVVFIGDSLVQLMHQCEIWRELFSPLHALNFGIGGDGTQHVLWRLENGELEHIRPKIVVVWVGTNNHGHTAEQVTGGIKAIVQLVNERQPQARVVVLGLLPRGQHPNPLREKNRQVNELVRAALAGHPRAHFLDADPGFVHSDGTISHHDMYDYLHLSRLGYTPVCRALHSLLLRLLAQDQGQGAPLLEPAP
# PAFAH1B2 FP inh = PAFAH1B2 enzyme inhibitors, primary screen, biochemical, fluorescence polarization, human; Platelet-activating factor acetylhydrolase IB subunit alpha2 (Homo sapiens), P68402; recombinant PAFAH1B2, FP-rhodamine activity probe; inhibition, % at 3.39 µM; hit rate 1.2% among 340,000;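 active = inhibition above the mean of all tested compounds plus 3 SD, cut at about 24% in these data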;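 note: 0% = enzyme with DMSO and 100% = wells lacking PAFAH1B2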
# Target sequence (P68402 whole entry, looked up): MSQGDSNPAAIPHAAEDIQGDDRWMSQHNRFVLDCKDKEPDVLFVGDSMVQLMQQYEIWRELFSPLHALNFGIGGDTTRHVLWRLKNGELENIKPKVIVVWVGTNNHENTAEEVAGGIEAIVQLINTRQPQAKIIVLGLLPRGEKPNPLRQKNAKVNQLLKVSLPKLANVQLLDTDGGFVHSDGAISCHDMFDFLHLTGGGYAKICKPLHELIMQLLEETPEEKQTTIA
# Pemphigus Ab inh = inhibitors of pemphigus antibody binding to DSG3, primary screen, biochemical, bead-based, flow cytometry, scFv-GFP; Desmoglein-3 (Homo sapiens), P32926; DSG3-coupled beads, scFv-anti-DSG3-GFP binding; stronger effect = lower value; binding (percent of control), % at 10 µM; hit rate 0.48% among 310,000;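 active = binding more than 3 SD below its plate's average and above zero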
# PfM18AAP inh-1 = PfM18AAP inhibitors, malaria aminopeptidase, primary screen, biochemical, QFRET, recombinant enzyme | hit rate 1.2% among 290,000 | H-Glu-NHMec fluorogenic cleavage | M18 aspartyl aminopeptidase (Plasmodium falciparum 3D7) | inhibition, % at 7.35 µM;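 active = inhibition above the campaign mean inhibition over all tested compounds plus 3 SD, cut at about 28% in these data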;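 note: 0% = plate median of test compound wells and 100% = 2 mM ZnCl2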
# PAFAH2 FP inh = PAFAH2 enzyme inhibitors, primary screen, biochemical, fluorescence polarization, human. Platelet-activating factor acetylhydrolase 2, cytoplasmic (Homo sapiens), Q99487. recombinant PAFAH2, FP-rhodamine activity probe. inhibition, % at 3.39 µM. hit rate 0.99% among 340,000. AID 492956, 2010;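 active = inhibition above the mean over all tested compounds plus 3 SD, cut at about 30% in these data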;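 note: inhibitors block probe labeling of enzyme so polarization drops; 0% = enzyme with DMSO and 100% = wells lacking PAFAH2 protein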
# PfM18AAP inh-2 = PfM18AAP inhibitors, malaria aminopeptidase, confirmation, biochemical, QFRET, recombinant enzyme, triplicate; shares compounds with PfM18AAP inh-1; H-Glu-NHMec fluorogenic cleavage; inhibition, % at 7.35 µM; hit rate 28% among 2,400; AID 2170, 2009;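 active = mean inhibition over replicate wells above the hit cutoff set for the earlier primary screen, cut at about 29% in these data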;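 note: 0% = median of test compound wells and 100% = 2 mM ZnCl2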
# CTSL1 counter = cathepsin L1 inhibitors, retest, confirmation, counter-screen for PFM18AAP inhibitor project, biochemical, QFRET, triplicate; AID 2178, 2009; shares compounds with PfM18AAP inh-1; purified cathepsin L1, Z-Leu-Arg-MCA fluorescence; 2,400 tested, under 10 active; inhibition, % at 5.96 µM;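 active = average inhibition across replicates above the hit cutoff set in the earlier primary screen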;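 note: 0% = median of test compound wells and 100% = Z-Phe-Ala-diazomethylketone 1 µM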
# * marks the source's active call; other numbers are inactive results; . = no result shown. Most compounds without a hit are left out; they make up all but 3.8% or so of the library.
SMILES,pPAFAH inh,PAFAH1B3 FP inh,PAFAH1B2 FP inh,Pemphigus Ab inh,PfM18AAP inh-1,PAFAH2 FP inh,PfM18AAP inh-2,CTSL1 counter
CC(C)NCC(O)c1ccc(O)c(O)c1 (centres undefined),5,11,-6,91,66*,5,51*,-4
CN(c1ccccc1)S(=O)(=O)c1ccc(NC(=O)CC(=O)c2ccccc2)cc1,.,-1,-8,.,.,-22,.,.
NC(N)=N/N=C/c1ccccc1,4,4,7,98,6,2,.,.
Cc1ccc(N2C(=O)c3ccccc3C2C(=O)c2cc(C)ccc2O)cc1 (centres undefined),13,-8,-3,102,55*,-5,24,2
O=[N+]([O-])c1ccc(CN2CCN(c3ccc(Cl)cc3)CC2)o1,-1,1,8,99,-9,3,.,.
Cc1ccc(NS(=O)(=O)c2cc([N+](=O)[O-])ccc2NNC(=S)Nc2cc(C)ccc2C)c(C)c1,23,3,2,103,39*,17,39*,0
C=CCn1c(O)c(N=Nc2nc3ccccc3c(=O)n2-c2ccccc2)c2ccccc21,1,0,-1,94,3,8,.,.
O=C1NC(=O)/C(=C/c2ccc(N3CCOCC3)o2)N1,5,4,3,110,9,-5,.,.
Cc1ccc(-c2cc(C(=O)Nc3cccnc3)c3ccccc3n2)o1,0,8,13,81*,-105,4,.,.
Cc1cc(C)c2c(=O)n(CC(=O)N3CCC(Cc4ccccc4)CC3)sc2n1,.,.,.,.,56*,.,22,1
COc1ccc(CN(C(C)=O)c2ccccc2C(=O)O)cc1,-2,8,-1,95,0,0,.,.
Cc1cc(C)nc(SSc2nc(C)cc(C)n2)n1,3,0,3,114,61*,2,28,5
CC(=O)N(CCN(C(C)=O)c1ccccc1)c1ccccc1,-2,7,2,104,-9,0,.,.
COc1ccccc1S(=O)(=O)N(C)C[C@@H]1OCc2cnnn2CCCC(=O)N([C@H](C)CO)C[C@@H]1C,.,.,.,101,.,.,.,.
COCC(C)NC(=O)NC1(C(F)(F)F)Oc2ccc(Cl)cc2O1 (centres undefined),-1,2,25*,103,79*,2,66*,3
CC(=O)c1ccc(NC(=O)CSc2nnc(NC(=O)c3ccco3)s2)cc1,2,11,3,111,2,5,.,.
O=C(O)c1ccccc1-c1ccccc1C(=O)NNc1ccc([N+](=O)[O-])cc1,-3,10,3,101,53*,3,22,0
COc1cc(/C=C2/C(=O)NN(c3ccc(F)cc3)C2=O)cc(Cl)c1O,4,0,7,98,13,-2,.,.
O=C(CN1C(=O)c2ccccc2S1(=O)=O)Nc1ncc(Cl)cc1Cl,22,11,10,.,.,26,.,.
COc1ccc(CNC(=O)[C@@H](C)NC(=O)C2CCN(C(=O)[C@@H](N)CCSC)CC2)cc1,1,8,8,.,1,-1,.,.
Cc1ccc(N=C(NOCc2ccc(Cl)cc2Cl)c2nonc2N)c(C)c1,-11,-7,3,121,-12,-12,.,.
CCN(CC)S(=O)(=O)c1ccc(N/N=C/c2cc(OC)ccc2O)nc1,4,11,6,.,57*,-1,-9,1
